Reference: PMC6212833
In all, about 2,000 compounds went through this assay and about 15 (0.8%) showed an effect of 50% or more. For the sample, strong results were picked, then their nearest neighbours and some compounds at random. Where a SMILES comes first, the peptide text is derived from it. [ ]: non-standard residue; d: D form. pGlu = O=C1CC[C@@H](C(=O)O)N1; Thz = O=C(O)[C@@H]1CSCN1

Test system: Balamuthia mandrillaris (ATCC PRA-291) trophozoites, axenic culture
Experiment: primary screen, percent inhibition; higher = more effect of the substance;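 note: 0% = vehicle wells and 100% = lysate wells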
Settings: 20 µM
Experimental: Screening of a clinically approved library of compounds, compiled by the Small Molecule Discovery Center (SMDC) at the UCSF, was completed at 20 µM in 0.2% DMSO. All 2,177 drugs in the library were stored as 10 mM stocks dissolved in 100% DMSO (Sigma-Aldrich) at −20°C. B. mandrillaris amoebae were resuspended in axenic medium and distributed into opaque 384-well plates (Corning) at a density of 3,000 amoebae per well using a BioMek NX liquid handler. Negative-control wells were treated with vehicle only (0.2% DMSO in axenic medium), and positive-control wells simulating total destruction of amoebae were seeded with amoeba lysate generated by 3 consecutive freeze-thaw cycles. Following 72 h of incubation, 30 µl of CellTiter Glo reagent (CTG; Promega) was added to each well. The luminescence was measured with a Promega GloMax-Multi+ plate reader at 2, 4, and 8 h after CTG addition. […] The B-score, representing a plate-based statistical approach for correcting row, column, and edge effects, was also calculated for each compound in the library (75).

Point of comparison: `NC[C@H]1O[C@H](O[C@H]2[C@H](O)[C@@H](O[C@H]3O[C@H](CO)[C@@H](O)[C@H](N)[C@H]3O)[C@H](N)C[C@@H]2N)[C@H](O)[C@@H](O)[C@@H]1O`, “% Inhibition” value 16%. Against it:
- Cc1c(NC(C)C)c(=O)n(-c2ccccc2)n1C — lower, -7.04%
- Cc1c(NC(=O)c2cccnc2)c(=O)n(-c2ccccc2)n1C — higher, 70.2%
- Cc1c(N(C)C)c(=O)n(-c2ccccc2)n1C — higher, 29.7%
- C=CC1=C(C(=O)O)N2C(=O)[C@@H](NC(=O)/C(=N\OCC(=O)O)c3csc(N)n3)[C@H]2SC1 — lower, 6.01%
- C[N+]1(C)C2CC(OC(=O)[C@@H](CO)c3ccccc3)CC1C1OC12 (some centres unmarked) — lower, 15.9%
- NCCCC(N)C(=O)O (centres unmarked) [131504-L4] — lower, 14.1%
- CO/N=C(/C(=O)NC1C(=O)N2C(C(=O)O)=C(COC(N)=O)CSC12)c1ccco1 (centres unmarked) — higher, 41.1%
- CO[C@H]1/C=C/O[C@@]2(C)Oc3c(C)c(O)c4c(O)c(c(/C=N\N5CCN(C)CC5)c(O)c4c3C2=O)NC(=O)/C(C)=C\C=C\C(C)[C@H](O)[C@@H](C)[C@@H](O)[C@@H](C)[C@@H](OC(C)=O)[C@@H]1C (some centres unmarked) — higher, 30.6%
- O=C1CC[C@@H](C(=O)N2CSC[C@H]2C(=O)O)N1 ([pGlu]-[Thz]-OH) — higher, 16.6%
- CNC1(c2ccccc2Cl)CCCCC1=O (centres unmarked) — lower, 1.15%
- Clc1ccccc1CN1CCc2sccc2C1 — higher, 30.2%
- CC[C@@H](C(N)=O)N1CCCC1=O — lower, 13.9%
- NC[C@H](O)c1ccc(O)c(O)c1 [130720-L3] — lower, 14.8%
- C[N+](C)(C)CCOC(N)=O — lower, -7.4%
- C[C@]12CCC3c4ccc(O)cc4CCC3C1CCC2=O (some centres unmarked) — lower, -7.91%
- CNCCCC12CCC(c3ccccc31)c1ccccc12 — lower, 15.2%
- CC1(C)O[C@]2(C)CC[C@H]1CC2 — higher, 17.9%
- Cn1c(=O)c2nc[nH]c2n(C)c1=O [88704-L9] — lower, 8.85%
- Cc1ccc(-c2cc(C(F)(F)F)nn2-c2ccc(S(N)(=O)=O)cc2)cc1 — higher, 20.5%
- CN1C2C[C@@H](OC(=O)[C@H](CO)c3ccccc3)CC1[C@@H]1O[C@H]21 — lower, 0.52%
- CC(C)(C)NC[C@H](O)COc1nsnc1N1CCOCC1 — lower, -3.01%
- C=CCN1CC[C@]23c4c5ccc(O)c4OC2C(=O)CC[C@@]3(O)[C@H]1C5 (some centres unmarked) — higher, 29.3%
- CCC1(CC)C(=O)C=CNC1=O — higher, 27.7%
- COc1ccc(CC2c3cc(OC)c(OC)cc3CC[N+]2(C)CCC(=O)OCCCCCOC(=O)CC[N+]2(C)CCc3cc(OC)c(OC)cc3C2Cc2ccc(OC)c(OC)c2)cc1OC (centres unmarked) [756849-L2] — lower, 13.9%
- O=C(O)CCCc1ccc(N(CCCl)CCCl)cc1 — lower, -32.3%
- CN(C)c1ccc2nc3ccc(=[N+](C)C)cc-3sc2c1 — higher, 35.9%
- C[N+]1(C)[C@H]2CC(OC(=O)[C@H](CO)c3ccccc3)C[C@H]1C1OC12 (some centres unmarked) — lower, 14.3%
- C=CCC1(C(C)CCC)C(=O)NC(=O)NC1=O (centres unmarked) — lower, 11.2%
- CCC1C(C)=NN=C(c2ccc(OC)c(OC)c2)c2cc(OC)c(OC)cc21 (centres unmarked) — lower, 11.9%
- CN(C)CCOC(c1ccc(Cl)cc1)c1ccccn1 (centres unmarked) — lower, 7.85%
- O=S(=O)(O)CCSSCCS(=O)(=O)O — higher, 37.4%
- Cc1nnc(SCC2=C(C(=O)O)N3C(=O)[C@@H](NC(=O)Cn4cnnn4)[C@H]3SC2)s1 — lower, 10.9%
- O=C(O)CCC(=O)OC[C@@H](NC(=O)C(Cl)Cl)[C@H](O)c1ccc([N+](=O)[O-])cc1 — lower, -36.5%
- CC[C@H]1OC(=O)[C@H](C)[C@@H](O[C@H]2C[C@@](C)(OC)[C@@H](O)[C@H](C)O2)[C@H](C)[C@@H](O[C@@H]2O[C@H](C)C[C@H](N(C)C)[C@H]2O)[C@](C)(O)C[C@@H](C)CN(C)[C@H](C)[C@@H](O)[C@]1(C)O — higher, 23.9%
- Nc1c2c(nc3ccccc13)CCCC2 — higher, 30.5%
- CC[C@H](NC(C)C)[C@H](O)c1ccc(O)c2nc(O)ccc12 — lower, 6.56%
- C[C@]12C=CC(=O)C=C1CCC1C2[C@@H](O)C[C@@]2(C)C1CC[C@]2(O)C(=O)COP(=O)(O)O (some centres unmarked) — lower, 5.73%
- CN(C)CCC[C@@]1(c2ccc(F)cc2)OCc2cc(C#N)ccc21 [131042-L4] — higher, 26.2%
- Clc1ccc(CSC(Cn2ccnc2)c2ccc(Cl)cc2Cl)cc1 (centres unmarked) — lower, 15.3%
- CN(C)CCC=C1c2ccccc2C=Cc2ccccc21 — higher, 23.3%
- CN(C)C(=O)Oc1cc(OC(=O)N(C)C)cc(C(O)CNC(C)(C)C)c1 (centres unmarked) [255708-L4] — lower, 12%
- OC[C@H]1O[C@@](CO)(OC[C@@]2(O)O[C@H](CO)[C@@H](O)[C@@H]2O)[C@@H](O)[C@@H]1O — higher, 26.1%
- NC(=O)N1c2ccccc2C=Cc2ccccc21 — lower, 6.46%
- CCN(CC)C(C)CN1c2ccccc2Sc2ccccc21 (centres unmarked) — lower, 8.27%
- O=c1[nH]c(=O)n([C@H]2C[C@H](O)[C@@H](CO)O2)cc1F — lower, 4.91%
- CCN(CC)CCNC(=O)c1c(C)[nH]c(/C=C2\C(=O)Nc3ccc(F)cc32)c1C — lower, 6.48%
- O=C(Nc1ccccc1)OCC(CN1CCCCC1)OC(=O)Nc1ccccc1 (centres unmarked) — lower, 9.34%
- CCCCC1=NC2(CCCC2)C(=O)N1Cc1ccc(-c2ccccc2-c2nn[nH]n2)cc1 — lower, 14.7%
- CCCc1nc(C(C)(C)O)c(C(=O)O)n1Cc1ccc(-c2ccccc2-c2nn[nH]n2)cc1 — higher, 21.5%
- OCCN1CCN(CCCN2c3ccccc3Sc3ccc(Cl)cc32)CC1 — higher, 33.5%
- CCCCCN(C)CCC(O)(P(=O)(O)O)P(=O)(O)O [756736-L2] — higher, 25.4%
- Cc1cc2c(cc1S(N)(=O)=O)S(=O)(=O)CCC2 — higher, 25.8%
- CC[C@@H]1OC(OC(c2c[nH]cn2)C(NC(=O)c2nc(C(CC(N)=O)NCC(N)C(N)=O)nc(N)c2C)C(=O)NC(C)C(O)C(C)C(=O)NC(C(=O)NCCc2nc(-c3nc(C(=O)NCCCCN=C(N)N)cs3)cs2)C(C)O)[C@@H](O[C@H]2O[C@H](CO)[C@@H](O)[C@H](OC(N)=O)[C@@H]2O)[C@@H](C)[C@@H]1C (some centres unmarked) — lower, -5.83%
- O=C(NCCCN1CCOCC1)c1ccc(Cl)cc1 — higher, 17.5%
- CC(C)OC(=O)CCC/C=C\C[C@@H]1[C@@H](CC[C@@H](O)CCc2ccccc2)[C@H](O)C[C@@H]1O — lower, 12.8%
- CC[C@@H](C(=O)[C@@H](C)[C@@H](O)[C@H](C)[C@@H]1O[C@@H]([C@@H](CC)C(=O)O)CC[C@@H]1C)[C@H]1OC2(C=C[C@@H](O)[C@]3(CC[C@@](C)([C@H]4CC[C@](O)(CC)[C@H](C)O4)O3)O2)[C@H](C)C[C@@H]1C (some centres unmarked) — higher, 19.1%
- CC[C@]1(O)C[C@H]2CN(CCc3c([nH]c4ccccc34)[C@@](C(=O)OC)(c3cc4c(cc3OC)N(C=O)[C@H]3[C@@](O)(C(=O)OC)[C@H](OC(C)=O)[C@]5(CC)C=CCN6CC[C@]43[C@@H]65)C2)C1 — lower, 9.62%
- COc1ccccc1N1CCN(CCCNc2cc(=O)n(C)c(=O)n2C)CC1 — higher, 37.2%
